Lamin A splicing – LMNA splicing modulation | HeLa LMNA splicing GFP/RFP minigene ratio, 48 h | Potency, µM (doses to about 46.1 µM), for inactives: at the highest dose ratio change, negative = inhibition, most hits filed as inhibitors | 200,000 tested, 0.01% active | AID 1487; active means well fitted inhibition curve with a large enough effect in the signal ratio, with a control signal flat, not every such curve was filed as active; inconclusive means small, poorly fitted or top-dose-only effect, or effect the other way, or a change in a side signal; the % refers to the signal ratio; further: on the % scale 0 is the no-effect control and ±100 the full control effect
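S3 HeLa stable clones carrying a lamin A-EGFP splicing minigene plus DsRed2 were seeded at 600 cells/well in Opti-MEM with 2% FBS, pin-dosed and incubated 48 h at 37°C. Acumen cytometry (488 nm) gave the GFP/RFP total-intensity ratio.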
HPGD block – HPGD (human) dehydrogenase inhibition | P15428 | 150,000 tested, 4.3% active | Potency, µM, for the others: top-dose activity change, negative = inhibition, most hits filed as inhibitors | purified HPGD, NADH fluorescence kinetic, PGE2 substrate; further: on the % scale 0 is the no-effect control and ±100 the full control effect
Target sequence (P15428 whole entry, looked up): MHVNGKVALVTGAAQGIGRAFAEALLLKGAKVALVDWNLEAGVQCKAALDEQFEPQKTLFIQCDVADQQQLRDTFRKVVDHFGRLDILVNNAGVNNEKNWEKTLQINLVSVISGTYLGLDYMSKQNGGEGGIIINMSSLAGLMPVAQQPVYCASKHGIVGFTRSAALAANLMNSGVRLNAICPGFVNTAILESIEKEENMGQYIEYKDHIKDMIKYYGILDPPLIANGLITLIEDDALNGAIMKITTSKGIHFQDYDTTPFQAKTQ
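NADH formation kinetics: reaction with 30 uM PGE2 and 1 mM NAD+ (final), 20 nM enzyme, Tris-HCl pH 8 with Tween 20, after 15 min compound preincubation at room temperature. Fluorescence change, last versus first of five reads.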
ALDH1A1 block – ALDH1A1 (human) enzyme inhibition | P00352 | Purified ALDH1A1, NADH fluorescence, propionaldehyde substrate | Potency, µM (series often up to 75.3 µM), for the others: at the top dose activity, negative = inhibition, hits mostly inhibitors | 220,000 tested, 7.3% active;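 further: plate controls were no enzyme wells and a reference inhibitor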
HTT ATP protect – cytoprotection in Huntington HTT-Q103 PC12 cell model. PC12 HTT-Q103 induced, cytoprotection, ATP luminescence, 40 h. Potency, µM (titrated, usually from 56.4 µM), for the others: cytoprotection (ATP increase), usual class: activators. 230,000 tested, 0.14% active. AID 1471; active means well fitted curve in the direction sought with a large enough effect; inconclusive means small, poorly fitted or top-dose-only effect, or another doubt; inactive means no such curve, though single readings can be large; an effect the other way counts as inactive or inconclusive; further: % of control where 0% means no effect; nearly all actives have a fitted effect of over 45% in size
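ATP quantification (ATPlite) reports survival of PC12 cells in which tebufenozide, 100 nM final, switches on Htt exon 1 with 103 glutamines linked to GFP; compounds are titrated.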
HTT aggregate – mutant huntingtin aggregation inhibition | PC12 HttQ103-GFP aggregates, Acumen cytometry, 40 h | Potency, µM (doses to about 46.1 µM), for the others: at the top dose activity change, negative = inhibition, hits mostly inhibitors | 220,000 tested, 1.1% active; active means well fitted curve in the direction sought with a large enough effect; inconclusive means small, poorly fitted or top-dose-only effect, or another doubt; inactive means no such curve, though single readings can be large; an effect the other way counts as inactive or inconclusive; further: on the % scale 0 is the no-effect control and ±100 the full control effect; nearly all actives have a fitted effect of over 60% in size
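Using laser scanning cytometry, GFP-positive aggregates were counted after lysis of PC12 cells induced with 100 nM tebufenozide to express HTT exon 1 Q103–GFP. Compounds were tested in titration.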
The depositor's hits bear a star; ? = inconclusive; . = no result given; ! = repeats disagree; [ ] = dose if it differs, or a comment. Shown are actives, neighbours in structure and some others; about 8.8% of the full set was active somewhere. Unless noted, the call rests on the fitted dose curve; in most records, active means well fitted inhibition curve with a large enough effect (not every such curve was filed as active); inconclusive means small, poorly fitted or top-dose-only effect, or another doubt; inactive means no such curve, though single readings can be large or run the other way. Potency means the concentration at half of the fitted maximal effect.

SMILES	Lamin A splicing	HPGD block	ALDH1A1 block	HTT ATP protect	HTT aggregate
NC(=O)c1ccccc1N/C=C/C(=O)c1ccc(Cl)cc1Cl	-11%	13µM*	?	-87%	?
CCc1ccc(/C=C2/SC(N3CCOCC3)=NC2=O)cc1	.	.	.	17%[10 µM]	8%[9.22 µM]
CNc1ncncc1-c1ccccc1C(F)(F)F	-6%	.	16%	14%	.
COC(=O)c1c(-c2ccccc2)c[nH]c1C	.	.	.	.	22µM*
COc1ccc(N2CCN(C(=O)c3ccccc3F)CC2)c([N+](=O)[O-])c1	.	.	.	11%[10 µM]	14%[9.22 µM]
NNC(=O)C12CC3CC(C1)CC(n1ncnn1)(C3)C2	-8%	-2%	3.5µM*	.	-20%
CC(C)CCSc1nc(N)c(C#N)cc1C#N	?	-23%	?	-28%[10 µM]	22µM*
COc1cc(CNCCSc2nnnn2C)cc(Br)c1OCc1ccccc1	.	.	16%	-66%	?
COc1ccc(/C=N/Nc2nc(C)c([N+](=O)[O-])c(N(C)c3ccccc3)n2)cc1OC	13%	-21%	-2%	-37%	12%
O=C(NCCCn1cccn1)c1cc(COc2ccc(F)cc2Cl)on1	.	.	7%	-16%[10 µM]	5%[9.22 µM]
CN(C)C(CNC(=O)CCCc1c[nH]c2ccccc12)c1ccco1 (configuration not stated)	9%	-8%	8%	5%[10 µM]	1%
CCN(CC)S(=O)(=O)c1ccc2c(c1)nc(CCC(=O)OCC(=O)Nc1c(F)cccc1F)n2C	-1%	-10%	10µM*	.	9%
Cc1ccc(C(=O)NCCc2ccncc2)cc1	6%	-12%	10%	-47%	-2%
Cc1c(CCNS(=O)(=O)c2ccccc2)sc2nc(-c3ccc(Cl)cc3)nn12	-18%[46 µM]	.	.	.	.
CCCN1C/C(=C/c2cccc([N+](=O)[O-])c2)C(=O)/C(=C/c2cccc([N+](=O)[O-])c2)C1	3%	-14%	20µM*	-78%	22%
CN(Cc1nc(-c2ccccn2)no1)S(=O)(=O)c1ccc(Br)cc1	-3%	22µM*	?	4%[0.074 µM]	?
Cc1nn(C)cc1CN(C)C(=O)c1cc(-c2ccccc2)nc2ccc(Br)cc12	?	.	3%	-50%	-4%
O=C(Nc1cccn2ncnc12)C(F)(F)F	13%[46 µM]	.	1%	-18%[10 µM]	-3%
Cc1[nH]n(-c2ccccc2)c(=O)c1/C=N/NC(=O)C(C)C	?	.	25µM*	-124%	?
CCOc1ccc(Nc2nc(Cc3nnc(SCC(=O)NCc4ccco4)n3CC)cs2)cc1	-9%	-3%	-16%	-37%	0%
COC(=O)c1c(NC(=O)C(Cl)Cl)sc2c1C(C(=O)OC)CC2 (configuration not stated)	.	.	0.89µM*	-5%[10 µM]	3%[9.22 µM]
NCC1O[C@@H](O[C@@H]2C(O)[C@H](O[C@H]3OC(CO)C(O)C(N)C3O)[C@@H](N)C[C@H]2N)C(N)C(O)C1O (some centres not stated)	.	-12%	-3%	-25%	.
CN1C(=O)/C(=C2\SC(=S)N(C(CCC(=O)O)C(=O)O)C2=O)c2ccccc21 (configuration not stated)	0%	28µM*	1.1µM*	19%[10 µM]	-17%
Cc1nc(Nc2ccccc2)sc1-c1ccccc1	?	.	22µM*	-35%[10 µM]	2%
O=C(NCSc1ccnc(SCNC(=O)c2ccc(F)cc2)n1)c1ccc(F)cc1	7%	22µM*	?	12%[10 µM]	16%
SMILES	Lamin A splicing	HPGD block	ALDH1A1 block	HTT ATP protect	HTT aggregate
C=C(CO)[C@H]1Cc2c(ccc3c2O[C@H]2COc4cc(OC)c(OC)cc4[C@@H]2C3=O)O1	.	.	.	2%	.
Cc1cc2c(cc(C(=O)NCCCN3CCOCC3)n2Cc2ccc(Cl)cc2)o1	-17%	13µM*	?	-5%[10 µM]	26%
Cc1ccc(NC(=O)c2sc(-n3nc(C)c(CCC(C)C)c3C)nc2C)cc1C	11%[46 µM]	.	.	.	.
O=C1c2c(O)cccc2Cc2cccc(O)c21	?	-23%	25µM*	18%	-25%
CCOC(=O)N1CCC(NC(=O)C2CCN(C(=O)c3cc4oc(C)cc4n3Cc3c(F)cccc3Cl)CC2)CC1	.	.	20µM*	12%	12%[9.22 µM]
CC(=O)N1CCN(C2=NC(=O)/C(=C\c3cccs3)S2)CC1	?	.	-7%	21%[10 µM]	8%[9.22 µM]
COc1ccc(C)cc1NC(=O)C(Sc1nncn1C)c1ccccc1 (configuration not stated)	.	.	-13%	.	12%
COC(=O)N1[C@H]2CC[C@@]3(C)CC(=O)C[C@]1(C)C3c1ccccc12	.	-8%	8%	12%	.
COc1cc2c(cc1OC)C(COc1ccc(C(C)C)cc1)N(C(=O)c1ccc(S(=O)(=O)N3CCCC3)cc1)CC2 (configuration not stated)	-3%[46 µM]	.	.	.	.
Cc1cc(/C=N/O)c(C)n1-c1ccc(Br)cc1	?	?	8.9µM*	-37%[10 µM]	?
CCOc1ccccc1NC(=O)N1CC(CC)Oc2ccccc21 (configuration not stated)	12%[46 µM]	.	.	.	.
CCc1nc(NCc2ccccn2)c2oc3ccccc3c2n1	?	-8%	6%	-40%[0.074 µM]	13µM*
CCN(CC)CC(=O)Nc1c(C#N)cnn1-c1ccccc1	.	.	.	10%[10 µM]	-13%[9.22 µM]
COc1ccccc1C1C2=C(CC(C)(C)CC2=O)Nc2nnnn21 (configuration not stated)	-12%	-12%	25µM*	5%[10 µM]	-2%
CN(C)c1nc(OCCNC(=O)Nc2ccccc2)nc(N2CCOCC2)n1	-14%	-4%	2%	6%	0%
CCc1ccc(NC(=O)C(=O)NCC2CCCO2)cc1 (configuration not stated)	22%[46 µM]	.	3%	-14%[10 µM]	1%
Cc1occc1C(=O)NCCCCc1ccccc1	11%	20µM*	18µM*	-13%	-18%
Cc1ccc(NNC(=O)c2cc(C(C)(C)C)nn2Cc2ccccc2)cc1	.	.	15µM*	3%[10 µM]	2%[9.22 µM]
CCc1cccc(NC(=O)C2Cc3ccccc3N2C(=O)c2ccccc2)c1 (configuration not stated)	6%[46 µM]	.	.	.	.
COc1ccccc1CNC(=O)CCC1N=C2c3ccccc3N=C(SCC(=O)NCCc3ccc(OC)c(OC)c3)N2C1=O (configuration not stated)	-26%[46 µM]	.	.	.	.
O=[N+]([O-])c1cccc(C(=S)N2CCN(c3ccccc3)CC2)c1	?	22µM*	16µM*	?	3%
CCOCCCNC(=O)COC(=O)/C=C/c1ccc(S(=O)(=O)N2CCc3ccccc32)cc1	-9%[46 µM]	.	7.9µM*	-13%	-12%[9.22 µM]
Cc1n[nH]c(C)c1Sc1ccccc1[N+](=O)[O-]	?	.	-4%	12%	-10%
COc1ccc2occ(C(C)=O)c2c1	12%	-23%	?	-2%	0%[9.22 µM]

Screens: PubChem, National Center for Advancing Translational Sciences (NCATS)
